Targets with a hit are over-represented here; the source holds about 8,800 in all. About 0.5% of all pairs of compound and target were hits. A number with no mark means an inactive call.

Assay in all cases: log2 fold change, soluble protein after heating vs DMSO (PISA); higher = thermal stabilisation; K562 lysate, 10 uM; active = over 0.2 and 3.5 SD of the protein, either way, in both replicates (recomputed)
Compound in assay [1]: Cc1cn(-c2cc(NC(=O)c3ccc(C)c(Nc4nccc(-c5cccnc5)n4)c3)cc(C(F)(F)F)c2)cn1 [nilotinib]
The gist of the method:
(§1)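 Dounce homogenisation of K562 pellets in PBS pH 7.4 with 1 mM MgCl2 produced a crude extract, used at 1 mg/mL protein. Exposure to 10 μM compound lasted 30 min, and aliquots were then heated for 3 min across 48°C-58°C, pooled and brought to 0.5% NP-40 at 4°C. The supernatant after 21,000xg for 90 min was quantified by TMTpro 16plex LC-MS/MS with channel sums equalised. Duplicate values are given as log-two fold change in thermal stability relative to solvent controls.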

Compound in assay [2]: Cc1nc(Nc2n[nH]c3c2CN(C(=O)N[C@H](CN(C)C)c2ccccc2)C3(C)C)c2sccc2n1
The gist of the method: as §1

Compound in assay [3]: Cc1nc(Nc2ncc(C(=O)Nc3c(C)cccc3Cl)s2)cc(N2CCN(CCO)CC2)n1 [dasatinib]
The gist of the method:
as §1

Compound in assay [4]: Cc1ncc(-c2ccnc(Nc3ccc(S(C)(=O)=O)cc3)n2)n1C(C)C
The essentials: as §1

Compound in assay [5]: Cn1cc(-c2ccc3c(c2)CCN3C(=O)Cc2cccc(C(F)(F)F)c2)c2c(N)ncnc21
The essentials:
as §1

Compound in assay [6]: Cn1cc(CNCC2CCN(c3ncc(C(=O)NO)cn3)CC2)c2ccccc21 [quisinostat]
The essentials:
as §1

Compound in assay [7]: Cn1cncc1[C@@](N)(c1ccc(Cl)cc1)c1ccc2c(c1)c(-c1cccc(Cl)c1)cc(=O)n2C [tipifarnib]
The gist of the method:
as §1

Compound in assay [8]: NC(=O)Nc1cc(-c2cccc(F)c2)sc1C(=O)N[C@H]1CCCNC1
The gist of the method: as §1

Compound in assay [9]: NC(=O)c1cnc(N[C@@H]2CCCC[C@@H]2N)nc1Nc1cccc(-n2nccn2)c1
The essentials: as §1

Compound in assay [10]: NC1(c2ccc(-c3nc4ccn5c(=O)[nH]nc5c4cc3-c3ccccc3)cc2)CCC1
The gist of the method: as §1

Chain of UniProt Q14671 (Q14671 whole entry, looked up): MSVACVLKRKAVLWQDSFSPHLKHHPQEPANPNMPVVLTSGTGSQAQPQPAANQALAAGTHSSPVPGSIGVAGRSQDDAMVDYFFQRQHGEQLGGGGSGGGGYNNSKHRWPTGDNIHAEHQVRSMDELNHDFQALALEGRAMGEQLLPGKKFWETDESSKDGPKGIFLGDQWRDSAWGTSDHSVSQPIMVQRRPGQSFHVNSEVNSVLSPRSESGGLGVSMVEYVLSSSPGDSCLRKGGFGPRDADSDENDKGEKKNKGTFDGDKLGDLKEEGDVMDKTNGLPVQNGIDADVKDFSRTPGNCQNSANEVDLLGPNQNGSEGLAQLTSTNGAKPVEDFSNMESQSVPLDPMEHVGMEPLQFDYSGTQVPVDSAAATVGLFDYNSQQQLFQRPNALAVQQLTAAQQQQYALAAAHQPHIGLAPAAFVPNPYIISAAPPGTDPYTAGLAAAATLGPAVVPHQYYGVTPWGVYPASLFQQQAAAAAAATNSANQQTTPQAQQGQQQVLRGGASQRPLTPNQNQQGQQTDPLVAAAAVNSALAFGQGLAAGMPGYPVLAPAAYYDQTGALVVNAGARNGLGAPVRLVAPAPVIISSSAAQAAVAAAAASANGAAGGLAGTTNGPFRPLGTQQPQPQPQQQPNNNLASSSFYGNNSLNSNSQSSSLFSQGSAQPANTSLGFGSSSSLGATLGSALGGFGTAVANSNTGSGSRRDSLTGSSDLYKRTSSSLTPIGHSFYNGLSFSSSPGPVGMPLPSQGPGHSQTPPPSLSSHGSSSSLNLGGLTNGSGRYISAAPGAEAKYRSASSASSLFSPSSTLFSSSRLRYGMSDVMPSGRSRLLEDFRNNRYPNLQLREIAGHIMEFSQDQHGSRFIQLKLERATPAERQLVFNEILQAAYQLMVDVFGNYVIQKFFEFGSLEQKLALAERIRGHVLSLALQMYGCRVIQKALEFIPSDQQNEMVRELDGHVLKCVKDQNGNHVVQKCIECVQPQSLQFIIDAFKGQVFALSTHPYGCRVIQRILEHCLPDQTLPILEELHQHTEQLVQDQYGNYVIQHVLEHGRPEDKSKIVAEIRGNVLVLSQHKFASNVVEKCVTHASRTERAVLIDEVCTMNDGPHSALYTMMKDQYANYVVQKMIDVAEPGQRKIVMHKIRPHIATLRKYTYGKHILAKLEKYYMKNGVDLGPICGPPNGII
Chain of UniProt Q9UNP9 (Q9UNP9 whole entry, looked up): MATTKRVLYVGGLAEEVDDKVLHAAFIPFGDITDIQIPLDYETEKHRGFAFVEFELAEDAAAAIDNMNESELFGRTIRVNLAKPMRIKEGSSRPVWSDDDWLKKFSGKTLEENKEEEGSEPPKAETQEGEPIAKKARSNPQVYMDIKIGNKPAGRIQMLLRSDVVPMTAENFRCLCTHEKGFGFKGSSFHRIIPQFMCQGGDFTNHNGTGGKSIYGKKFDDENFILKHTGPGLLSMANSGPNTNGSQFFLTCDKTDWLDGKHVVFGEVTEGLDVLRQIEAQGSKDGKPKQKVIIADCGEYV
Chain of UniProt Q29RF7 (Q29RF7 whole entry, looked up): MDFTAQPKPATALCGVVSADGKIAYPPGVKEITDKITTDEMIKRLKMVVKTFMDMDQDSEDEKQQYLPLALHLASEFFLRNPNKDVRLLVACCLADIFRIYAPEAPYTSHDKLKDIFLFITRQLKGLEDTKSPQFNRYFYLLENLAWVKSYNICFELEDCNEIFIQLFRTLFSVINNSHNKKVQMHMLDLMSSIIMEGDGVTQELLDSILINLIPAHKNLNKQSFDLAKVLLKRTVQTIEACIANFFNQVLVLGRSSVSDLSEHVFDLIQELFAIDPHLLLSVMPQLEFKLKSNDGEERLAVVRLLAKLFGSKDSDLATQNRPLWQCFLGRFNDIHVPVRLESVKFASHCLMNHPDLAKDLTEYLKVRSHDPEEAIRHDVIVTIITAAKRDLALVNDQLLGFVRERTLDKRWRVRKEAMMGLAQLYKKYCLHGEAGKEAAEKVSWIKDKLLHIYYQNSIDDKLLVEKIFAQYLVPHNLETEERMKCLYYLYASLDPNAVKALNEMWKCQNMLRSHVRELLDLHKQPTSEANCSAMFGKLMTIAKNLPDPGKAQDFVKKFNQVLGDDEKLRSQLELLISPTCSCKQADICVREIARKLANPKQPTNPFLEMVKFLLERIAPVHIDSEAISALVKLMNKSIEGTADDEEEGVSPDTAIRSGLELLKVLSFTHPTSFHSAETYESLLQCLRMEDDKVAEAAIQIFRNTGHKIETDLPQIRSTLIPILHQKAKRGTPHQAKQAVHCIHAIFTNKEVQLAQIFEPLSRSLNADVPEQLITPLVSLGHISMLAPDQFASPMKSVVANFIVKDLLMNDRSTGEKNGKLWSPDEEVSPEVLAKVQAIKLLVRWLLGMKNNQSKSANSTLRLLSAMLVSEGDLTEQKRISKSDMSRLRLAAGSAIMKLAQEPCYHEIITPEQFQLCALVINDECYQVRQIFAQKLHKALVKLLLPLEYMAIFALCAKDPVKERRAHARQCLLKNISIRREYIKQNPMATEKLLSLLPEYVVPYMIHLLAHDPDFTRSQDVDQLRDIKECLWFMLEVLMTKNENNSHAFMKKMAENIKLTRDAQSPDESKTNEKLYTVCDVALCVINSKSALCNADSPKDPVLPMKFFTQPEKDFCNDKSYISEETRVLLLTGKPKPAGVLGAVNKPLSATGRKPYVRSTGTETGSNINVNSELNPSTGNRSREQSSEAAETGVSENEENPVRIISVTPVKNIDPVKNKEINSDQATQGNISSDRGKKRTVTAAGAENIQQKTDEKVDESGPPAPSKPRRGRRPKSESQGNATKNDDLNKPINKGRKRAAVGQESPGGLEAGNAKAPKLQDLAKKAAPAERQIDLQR
Chain of UniProt Q9UBF8 (Q9UBF8 whole entry, looked up): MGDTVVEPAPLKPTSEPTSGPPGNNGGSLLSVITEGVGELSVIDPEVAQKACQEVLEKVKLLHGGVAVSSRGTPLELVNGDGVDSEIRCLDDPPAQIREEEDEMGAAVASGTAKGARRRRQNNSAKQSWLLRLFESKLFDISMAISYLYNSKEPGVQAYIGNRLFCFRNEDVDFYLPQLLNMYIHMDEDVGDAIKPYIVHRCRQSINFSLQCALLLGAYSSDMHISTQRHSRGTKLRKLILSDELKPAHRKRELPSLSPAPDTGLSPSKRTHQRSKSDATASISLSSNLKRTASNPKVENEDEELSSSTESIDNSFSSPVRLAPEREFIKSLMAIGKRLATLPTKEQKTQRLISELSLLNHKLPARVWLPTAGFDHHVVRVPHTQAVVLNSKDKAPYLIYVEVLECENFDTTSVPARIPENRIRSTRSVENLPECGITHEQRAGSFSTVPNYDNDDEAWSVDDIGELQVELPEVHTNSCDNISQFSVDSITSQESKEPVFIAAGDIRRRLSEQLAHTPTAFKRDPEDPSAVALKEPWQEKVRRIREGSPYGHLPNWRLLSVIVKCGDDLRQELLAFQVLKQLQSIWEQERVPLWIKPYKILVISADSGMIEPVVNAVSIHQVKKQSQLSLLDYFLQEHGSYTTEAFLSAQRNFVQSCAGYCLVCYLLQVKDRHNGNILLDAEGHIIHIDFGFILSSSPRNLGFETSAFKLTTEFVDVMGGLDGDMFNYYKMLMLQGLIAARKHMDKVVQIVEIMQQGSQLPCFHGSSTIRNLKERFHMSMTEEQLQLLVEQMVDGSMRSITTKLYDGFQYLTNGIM
Chain of UniProt Q8TD55 (Q8TD55 whole entry, looked up): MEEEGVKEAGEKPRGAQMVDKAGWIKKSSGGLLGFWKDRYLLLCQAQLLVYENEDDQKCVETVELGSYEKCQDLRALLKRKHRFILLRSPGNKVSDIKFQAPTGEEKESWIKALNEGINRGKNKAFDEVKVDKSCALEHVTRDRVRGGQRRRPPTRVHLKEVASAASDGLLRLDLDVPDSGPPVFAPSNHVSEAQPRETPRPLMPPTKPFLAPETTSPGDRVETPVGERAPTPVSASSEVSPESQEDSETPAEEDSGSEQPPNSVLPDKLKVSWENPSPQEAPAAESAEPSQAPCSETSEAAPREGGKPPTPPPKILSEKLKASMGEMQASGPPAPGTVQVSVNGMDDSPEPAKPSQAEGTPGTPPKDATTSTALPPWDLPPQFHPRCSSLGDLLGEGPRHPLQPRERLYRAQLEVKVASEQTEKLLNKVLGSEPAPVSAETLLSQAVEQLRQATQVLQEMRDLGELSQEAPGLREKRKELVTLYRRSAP
Chain of UniProt Q9BZL6 (Q9BZL6 whole entry, looked up): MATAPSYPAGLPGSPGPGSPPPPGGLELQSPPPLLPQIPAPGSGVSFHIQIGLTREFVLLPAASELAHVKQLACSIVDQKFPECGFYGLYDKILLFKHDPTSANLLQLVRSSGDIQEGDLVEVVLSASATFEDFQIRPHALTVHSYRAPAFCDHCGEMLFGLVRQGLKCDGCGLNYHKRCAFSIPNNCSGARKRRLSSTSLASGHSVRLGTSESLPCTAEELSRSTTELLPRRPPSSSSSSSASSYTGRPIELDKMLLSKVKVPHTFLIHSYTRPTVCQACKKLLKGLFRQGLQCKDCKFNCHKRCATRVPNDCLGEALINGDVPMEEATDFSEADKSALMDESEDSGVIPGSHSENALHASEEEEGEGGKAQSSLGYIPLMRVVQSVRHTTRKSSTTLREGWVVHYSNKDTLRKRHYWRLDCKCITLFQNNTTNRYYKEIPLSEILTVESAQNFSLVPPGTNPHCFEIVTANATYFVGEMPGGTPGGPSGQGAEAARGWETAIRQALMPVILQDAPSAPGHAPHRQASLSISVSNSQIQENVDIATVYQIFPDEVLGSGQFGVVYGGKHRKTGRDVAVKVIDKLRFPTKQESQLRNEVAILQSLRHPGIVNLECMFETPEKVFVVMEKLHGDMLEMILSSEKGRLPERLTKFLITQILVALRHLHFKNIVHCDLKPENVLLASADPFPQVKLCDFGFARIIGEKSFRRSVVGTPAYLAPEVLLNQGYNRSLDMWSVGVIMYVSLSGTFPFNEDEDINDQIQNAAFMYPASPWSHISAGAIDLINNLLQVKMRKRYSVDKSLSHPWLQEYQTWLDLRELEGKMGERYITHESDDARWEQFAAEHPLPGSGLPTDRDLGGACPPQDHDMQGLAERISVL

Turning to PRKAB2 (UniProt O43741), the log2 fold change in assay [1] is 0.033; in [2] it was 0.203; in assay [3], -0.049; in assay [4], 0.106; in assay [5] it was 0.042; in assay [6], -0.031. Moreover, the log2 fold change in [7] is -0.031; in [8], 0.14; in assay [9], 0.036; in assay [10], 0.023.
PLEKHO2 (UniProt Q8TD55): the log2 fold change in [1] is 0.207; in assay [2], -0.237; in assay [3] it was -0.096; in assay [4], 0.118; in assay [5] it was -0.039; in [6], 0.062. For the same target, the log2 fold change in [7] is -0.192; in assay [8], 0.068; in [9] it was -0.071; in assay [10] it was 0.873 (active).
For the target PRKD2 isoform 3 (UniProt Q9BZL6), the log2 fold change in assay [1] was 0.079; in assay [2], -0.229; in assay [3], 0.028; in [4] it was -0.054; in [5], 0.04; in [6] it was -0.046. For the same target, the log2 fold change in assay [7] is 0.069; in assay [8], -0.115; in assay [9], 0.06; in [10], -0.01.
For the target PI4KB (UniProt Q9UBF8), the log2 fold change in [1] is 0.003; in [2], 0.145; in assay [3], 0.002; in assay [4] it was 0.165; in assay [5], 0.013; in assay [6] it was -0.072. In addition, the log2 fold change is -0.024 in [7], -0.026 in [8], -0.049 in assay [9] and -0.014 in assay [10].
In the case of PPP2CA (UniProt P67775), the log2 fold change in assay [1] was -0.009; in assay [2] it was 0.037; in [3] it was 0.017; in assay [4], 0.009; in assay [5], 0.057; in assay [6], 0.185. The log2 fold change was 0.024 in [7], -0.093 in assay [8], -0.008 in [9] and 0.023 in assay [10].
With PTK2 (UniProt Q05397), the log2 fold change is -0.032 in assay [1]; 0.235 in [2]; 0.083 in [3]; 0.078 in [4]; 0.18 in [5]; -0.038 in [6]. Further, the log2 fold change is -0.046 in assay [7], 0.373 in assay [8], 0.081 in assay [9] and 0.021 in assay [10].
PGPEP1 (UniProt Q9NXJ5): the log2 fold change in [1] was 0.018; in assay [2] it was 0.019; in assay [3] it was -0.067; in [4], 0.07; in assay [5], 0.011; in assay [6] it was 0.041. For the same target, the log2 fold change is -0.006 in [7], -0.033 in [8], -0.03 in assay [9] and 0.033 in assay [10].
As to PRKAR2B (UniProt P31323), the log2 fold change is 0.023 in [1]; -0.078 in assay [2]; -0.104 in [3]; 0.013 in [4]; 0.031 in assay [5]; 0.073 in [6]. Further, the log2 fold change in [7] was 0.019; in [8], -0.1; in assay [9] it was -0.028; in assay [10] it was 0.013.
With PDCD4 (UniProt Q53EL6), the log2 fold change in assay [1] is 0.028; in [2], 0.019; in [3], -0.026; in assay [4] it was 0.035; in assay [5], 0.005; in [6] it was -0.044. Further, the log2 fold change in assay [7] is -0.008; in assay [8], -0.01; in assay [9], 0.009; in [10], -0.013.
In the case of PRRC2A (UniProt P48634), the log2 fold change in assay [1] was -0.044; in [2] it was 0.01; in assay [3] it was 0.004; in assay [4], 0.002; in [5], -0.003; in [6], 0.015. In addition, the log2 fold change is -0.036 in [7], 0.059 in [8], -0.011 in [9] and 0.02 in assay [10].
As for PUM1 isoform 3 (UniProt Q14671), the log2 fold change in assay [1] was -0.072; in assay [2], -0.012; in assay [3], -0.027; in assay [4] it was 0.03; in [5], 0.016; in [6] it was 0.01. In addition, the log2 fold change was -0.057 in [7], 0.004 in assay [8], -0.021 in [9] and 0.028 in assay [10].
For PPFIA2 (UniProt O75334), the log2 fold change in assay [1] is -0.046; in assay [2], 0.027; in assay [3] it was -0.064; in assay [4], -0.022; in [5], 0.01; in assay [6], -0.238. Further, the log2 fold change in assay [7] was -0.029; in assay [8], 0.017; in [9] it was 0.024; in [10], -0.089.
In the case of PPIE (UniProt Q9UNP9), the log2 fold change in assay [1] is -0.027; in [2] it was 0.017; in assay [3], -0.017; in assay [4], -0.01; in [5], -0.016; in [6], -0.091. Further, the log2 fold change in assay [7] was -0.003; in [8], -0.018; in [9] it was 0.04; in [10] it was -0.034.
PDS5A (UniProt Q29RF7): the log2 fold change in assay [1] was -0.013; in [2], -0.002; in assay [3], -0.081; in assay [4] it was -0.003; in assay [5], 0.008; in assay [6], -0.113. For the same target, the log2 fold change was 0.001 in assay [7], 0.047 in assay [8], 0.011 in assay [9] and -0.023 in assay [10].
For PES1 (UniProt O00541), the log2 fold change in assay [1] is -0.004; in [2], 0.006; in [3], 0.016; in assay [4], -0.034; in assay [5] it was 0.001; in [6] it was -0.067. Besides, the log2 fold change in assay [7] was 0.001; in assay [8], 0.026; in assay [9], 0.015; in assay [10], -0.047.
